PrPC TRFRET: inhibitors of human cell surface prion protein PrPC, primary screen, cell-based, TR-FRET. Major prion protein (Homo sapiens), P04156. TR-FRET read-out. inhibition, % at 13.8 µM. 370,000 tested, 0.43% active. AID 720596, 2013; in the data active = inhibition above about 24%; also: 0% = median of the test wells and 100% = reference compound wells
RN4220 kill: growth inhibition of S. aureus RN4220, primary screen, OD600. 16 h. inhibition, % (test concentration not listed). 330,000 tested, 0.33% active. AID 1259311, 2017; in the data active = inhibition above about 85%;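 also: plate controls were untreated cells for no effect and reference antibiotic for full effect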
PfHsp40 yeast: rescue of yeast from PfHsp40 toxicity, primary screen, S. cerevisiae, ATP luminescence. S. cerevisiae expressing PfHsp40, growth rescue. 340,000 tested, 0.68% active. growth rescue, % at 12.5 µM; in the data active = growth rescue above about 28%, passing the limit was not always enough; inconclusive = no clear call, values can overlap the other calls;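 also: yeast W303a lacking pdr1 and pdr3 grown in galactose medium; growth measured after three days at 30 °C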
VHR inh abs: VHR1 phosphatase inhibitors, primary screen, biochemical, absorbance, uHTS. inhibition, % at 13.3 µM. Dual specificity protein phosphatase 3 (Homo sapiens), P51452. 290,000 tested, 0.52% active. recombinant VHR phosphatase, pNPP absorbance; in the data active = inhibition above about 50%
Target sequence (P51452 whole entry, looked up): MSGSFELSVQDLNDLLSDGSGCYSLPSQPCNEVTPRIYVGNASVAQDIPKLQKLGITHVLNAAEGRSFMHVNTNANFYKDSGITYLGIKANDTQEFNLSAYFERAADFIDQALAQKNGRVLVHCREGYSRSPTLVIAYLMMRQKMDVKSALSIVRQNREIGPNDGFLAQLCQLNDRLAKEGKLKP
Sa ugtP lethal: growth inhibition of ugtP-null S. aureus, primary screen, RN4220 ugtP deletion, OD600 | 16 h | growth inhibition, % (concentration not given with the values) | 330,000 tested, 0.54% active | AID 1259309, 2017; in the data active = growth inhibition above about 68%;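 also: plate controls were untreated wells for no effect and antibiotic for full effect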
Starred values were filed as active, the others as inactive; ? = inconclusive; . = not tested or not shown; + = active, no number. A selection: hits, their analogues and other compounds. The true share with any hit is near 1.8%.

SMILES	PrPC TRFRET	RN4220 kill	PfHsp40 yeast	VHR inh abs	Sa ugtP lethal
COc1cc(NC(=O)c2cc3ccccc3cc2O)c(OC)cc1Cl	-9.5	-2.4	-1.4	15.0	4.0
Cc1cc(C(=O)NN=Cc2ccc(-c3cccc(Cl)c3Cl)o2)n[nH]1	.	2.3	.	.	-12.0
CSc1nc(Cl)c(Cc2ccc(OC(C)C)cc2)c(N(C)C)n1	2.8	-13.0	1.1	7.8	93.9*
COC(=O)C(O)(c1ccc(NC(=S)NC(=O)c2ccccc2)cc1)C(F)(F)F (stereo not given)	3.7	-0.7	3.9	5.0	89.5*
COC(=O)[C@@]1(Cc2ccc(F)cc2)C2c3cc(C(=O)N(C)C)n(Cc4ccc(OC(F)(F)F)cc4)c3CC2CN1C(=O)c1ccccc1 (stereo not given in full)	.	7.2	.	.	7.9
Cc1cc(C)nc(NS(=O)(=O)c2ccc(NC(=O)CSc3nc4ccccc4[nH]3)cc2)n1	0.2	2.2	1.2	7.3	4.2
CCN(Cc1cc(=O)n2ccsc2n1)c1cccc2ccccc12	13.0	13.6	178.2*	-4.7	-3.9
COc1cc(F)c(C2=CC(=O)CC(c3ccc(Cl)cc3)C2)cc1F (stereo not given)	.	-6.5	.	.	16.5
Nc1ccc(S(=O)(=O)Nc2cnc3ccccc3n2)cc1	-2.1	2.8	2.1	18.6	91.0*
C[C@H]1c2cccc(O)c2C(O)=C2C(=O)[C@]3(O)C(O)=C(C(N)=O)C(=O)[C@@H](N(C)C)C3[C@@H](O)C21 (stereo not given in full)	3.7	.	0.0	.	.
CC1CN(C(C)CO)C(=O)c2cc(NS(=O)(=O)c3ccc(Cl)cc3)ccc2OC1CN(C)Cc1ccncc1 (stereo not given)	.	3.2	.	.	2.9
O=C(NN=Cc1ccc([N+](=O)[O-])o1)c1ccc2c(c1)OCO2	.	87.7*	.	.	97.7*
CCN(CC)c1ccc(C(=S)NC2CCCCC2)cc1	6.6	89.8	4.6	5.2	+
CCOc1ccc(Cc2c(Cl)nc(N)nc2Cl)cc1	-1.2	-1.5	0.3	-0.1	-1.9
CCn1cc(C(=O)O)c(=O)c2cc(F)c(N3CCN(C(=S)NC(=O)c4c(OC)cccc4OC)CC3)cc21	8.5	98.4*	-0.6	6.4	100.2*
Cn1cccc1C(=O)OCc1ccc(C(C)(C)C)cc1	1.7	-4.2	-0.3	-30.3	94.2*
O=C1c2cc(Br)ccc2N(Cc2ccc(Br)cc2)S(=O)(=O)C1c1cc(Cl)c(Cl)cc1[N+](=O)[O-] (stereo not given)	.	.	143.3*	.	.
C=CCOC(=O)C1=C(C)NC(SC)=C(C#N)C1c1ccc(OCC)cc1 (stereo not given)	8.1	-2.0	0.9	-3.7	91.4*
Cc1ccc(C(=O)Nc2nc(-c3ccccn3)cs2)s1	20.5	19.1	58.9*	.	1.7
COC(=O)c1sc(SC)c2c1CC(C)(C)CC2=NO	.	2.6	.	.	12.2
COC(=O)COc1ccc(-c2ccc(F)cc2)cc1C=O	1.6	-2.7	63.0*	-5.3	3.7
COc1ccc(NC2CCCN(C(=O)CCc3ccncc3)C2)cc1OC (stereo not given)	-11.6	-0.9	0.2	54.2*	-2.1
COc1cc(C2=NC(CO)(CO)CO2)cc(OC)c1OC	-2.6	4.7	-0.7	57.6*	4.6
Clc1ccc(N2CCOCC2)nn1	-6.8	8.1	-1.5	24.9	5.6
COc1ccc(CN2CCN(C(c3ccc(F)cc3)c3ccc(F)cc3)CC2)c(OC)c1OC	-2.7	-6.6	39.1*	.	0.1
SMILES	PrPC TRFRET	RN4220 kill	PfHsp40 yeast	VHR inh abs	Sa ugtP lethal
C#CCOCCOCCOCCNc1nc(N2CCN(C(=O)Cn3cc(CCCCN)nn3)CC2)nc(N2CCN(C(=O)C(CCCCN)n3cc(CCC(=O)O)nn3)CC2)n1 (stereo not given)	.	8.2	.	.	-1.1
CC(=NOC(=O)c1ccc(C)cc1)c1ccc(N2C(=O)C3CCCCC3C2=O)cc1 (stereo not given)	.	2.9	.	.	2.2
COc1cccc(C2C([N+](=O)[O-])=C(N)Oc3c2c(=O)oc2ccccc32)c1 (stereo not given)	3.5	6.8	1.4	51.6*	6.1
COc1cc(OC)nc(NN=C(c2ccccc2)c2ccncc2)n1	.	7.0	.	.	-0.3
CC(Oc1ccc(Cl)cc1Cl)C(=O)NCCCN1CCOCC1 (stereo not given)	-7.1	2.5	-0.1	12.4	5.1
Cc1cccc(N2C(=O)N3C4c5ccccc5OCC4C(c4ccccc4)[C@]3(C)C2=O)c1 (stereo not given in full)	.	-2.1	.	.	-1.4
Cc1ccc(C(=O)O)cc1NC(=S)NC(=O)c1ccc(-c2ccccc2)cc1	6.5	20.3	113.0*	16.4	2.6
Brc1cc(Br)c2nc(-c3cccs3)ccc2c1	6.1	-2.5	0.5	2.0	14.4
Cc1ccc(-c2csc(NC(CO)c3nc4ccccc4n3CCOCCO)n2)cc1 (stereo not given)	-3.7	2.9	33.6*	.	4.7
O=C1NCC(c2ccccc2)N(CC2CCCCC2)C1=O (stereo not given)	.	4.0	.	.	1.9
COC(=O)C1=C(c2ccc(S(C)(=O)=O)cc2)CC2CCC1N2C(=O)NCc1ccco1 (stereo not given)	.	7.1	.	.	1.7
Cc1cc(C(=O)N/N=C/c2ccc(-c3cccc(Cl)c3Cl)o2)n[nH]1	-5.3	.	-0.9	50.8*	.
COc1ccc(-c2cc(=O)oc3c(O)c(O)ccc23)cc1	-15.4	2.9	1.0	59.0*	-23.5
Cc1cc(C)c2nc(SCC(=O)NC(=O)c3cccn3C)cc(C)c2c1	22.9	6.6	0.2	5.8	2.4
O=C(Cn1c(=O)oc2ccccc21)Nc1ccc(Cl)cc1	7.1	1.3	0.0	30.0	5.4
COc1ccccc1C(=O)Nc1nc(-c2ccc(S(=O)(=O)N3CCOCC3)cc2)cs1	24.9*	-7.1	3.5	24.0	-15.7
NC(N)=NN=Cc1ccc(OCc2ccccc2Cl)cc1	.	100.3*	.	.	100.8*
Oc1ccc(Cl)cc1-c1cc(-c2cccc(Br)c2)n[nH]1	7.4	11.0	-0.4	-16.6	35.8
Cc1nc2cc(C(=O)OCC(=O)Nc3cccc(Cl)c3)ccc2n1-c1ccccc1	-4.0	-3.2	2.0	0.4	99.4*
C[C@]12CCC3c4ccc(O)cc4C(=O)CC3C1CCC2O (stereo not given in full)	.	7.1	.	.	-1.5
CC1CCN(S(=O)(=O)c2ccc(C(=O)Nc3nnc(C4CC4)o3)cc2)CC1	2.5	48.4	58.0*	7.7	23.4
Cc1cc2c(cc1S(=O)(=O)Nc1ccc(OC(F)(F)F)cc1)OCC(=O)N2	-2.4	-8.3	0.2	-1.9	91.7*

Screens from PubChem BioAssay.
